Measured values reported in PubChem BioAssay (NCI).
This is part of a sample that, as a whole, favours compounds with a hit. Of some 83,000 tested, about 20% had one in any assay.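 Interpretation: 100, growth as untreated; towards 0, rising growth inhibition; 0, no net growth; 0 to -100, cell death. Compounds scoring below 10 were considered active.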 Active and inactive are the calls of the source. Where a SMILES comes first, the peptide text is derived from it. [ ]: non-standard residue; d: D form. ξ: configuration not given here. ξD = NC(CC(=O)O)C(=O)O

Experiments:
Test in all cases: NCI-60 one-dose screen, 48 h (100 = growth as untreated, 0 = no growth, -100 = all killed)
HCT-15 colon = settings: 10 µM unless noted
HT29 colon = settings: 10 µM unless noted
SNB-75 CNS = settings: 10 µM unless noted
SNB-19 CNS = settings: 10 µM unless noted
PC-3 prostate = settings: 10 µM unless noted
SK-MEL-5 melanoma = settings: 10 µM unless noted
UACC-62 melanoma = settings: 10 µM unless noted
SK-MEL-28 melanoma = settings: 10 µM unless noted
SK-MEL-2 melanoma = settings: 10 µM unless noted
SN12C renal = settings: 10 µM unless noted
UO-31 renal = settings: 10 µM unless noted
TK-10 renal = settings: 10 µM unless noted
ACHN renal = settings: 10 µM unless noted
CAKI-1 renal = settings: 10 µM unless noted
A498 renal = settings: 10 µM unless noted
MOLT-4 leukemia = settings: 10 µM unless noted
U251 CNS = settings: 10 µM unless noted
CCRF-CEM leukemia = settings: 10 µM unless noted
LOX IMVI melanoma = settings: 10 µM
EKVX NSCLC = settings: 10 µM unless noted

Measured: growth

CCC[CH2][Sn]1([CH2]CCC)[O]C2C(CO)OC(n3ccc(N)nc3=O)C2[O]1 (stereo not given)
active: HCT-15 colon -59.3% | HT29 colon -69.8% | SNB-75 CNS -21.2% | PC-3 prostate -11.3% | SK-MEL-5 melanoma -72.1% | UACC-62 melanoma -89% | SK-MEL-28 melanoma -90.3% | SK-MEL-2 melanoma -91.9% | SN12C renal -52.6% | UO-31 renal -78.2% | TK-10 renal -98.2% | ACHN renal -83.9% | CAKI-1 renal -82.7% | A498 renal -94.5% | MOLT-4 leukemia -26.6%
inactive: SNB-19 CNS 28.4%

CCCOC(=O)c1nc(N(CC2CCCCC2)C(=O)NC)sc1/N=C/c1ccccc1
inactive: SNB-19 CNS 24.5% | SK-MEL-28 melanoma 35% | SN12C renal 15% | UO-31 renal 23.9% | TK-10 renal 52.5% | ACHN renal 17.4% | CAKI-1 renal 31.7% | A498 renal 63.5%
active: HCT-15 colon -70.3% | HT29 colon -37.7% | SNB-75 CNS -11.1% | U251 CNS 5.96% | SK-MEL-5 melanoma -11.9% | UACC-62 melanoma 4.74% | SK-MEL-2 melanoma -0.0368% | CCRF-CEM leukemia 2.45% | MOLT-4 leukemia 3.07%

C=C(C(N)=O)C(N)C(=O)O (stereo not given)
inactive: HCT-15 colon 109% | HT29 colon 100% | SNB-75 CNS 108% | SNB-19 CNS 111% | PC-3 prostate 103% | SK-MEL-5 melanoma 103% | UACC-62 melanoma 114% | SK-MEL-28 melanoma 106% | SN12C renal 108% | UO-31 renal 97.6% | TK-10 renal 109% | ACHN renal 108% | CAKI-1 renal 116% | A498 renal 113%

O=[n+]1c2ccccc2n([O-])c2cc(Cl)ccc21
active: MOLT-4 leukemia -30.4%
inactive: HCT-15 colon 43.7% | HT29 colon 74.1% | SNB-75 CNS 50.7% | SNB-19 CNS 94.2% | PC-3 prostate 50.2% | SK-MEL-28 melanoma 99.2% | SN12C renal 62.3% | UO-31 renal 55.7% | TK-10 renal 102% | ACHN renal 20.7% | CAKI-1 renal 19.3% | A498 renal 81.6%

COc1cc(NC(=O)C2=C(C)NC(C)=C(C(=O)Nc3cc(OC)c(Cl)cc3OC)C2c2cccc([N+](=O)[O-])c2)c(OC)cc1Cl
active: SK-MEL-5 melanoma -5.53%
inactive: HCT-15 colon 14.3% | HT29 colon 40.6% | SNB-75 CNS 45.3% | U251 CNS 31.6% | PC-3 prostate 16.8% | UACC-62 melanoma 27.6% | SK-MEL-28 melanoma 24.4% | SK-MEL-2 melanoma 10.2% | SN12C renal 32.2% | TK-10 renal 70.6% | ACHN renal 29.2% | CAKI-1 renal 21.4% | A498 renal 75.3% | CCRF-CEM leukemia 12.3% | MOLT-4 leukemia 10.3%

COc1ccc2nc3cc(Cl)ccc3c(NCCCCCN3CCCCC3)c2c1
inactive: A498 renal 19.7%
active: HCT-15 colon -32.2% | HT29 colon -41.3% | SNB-75 CNS -98.1% | SNB-19 CNS 2.99% | U251 CNS -74.5% | SK-MEL-5 melanoma -96.9% | UACC-62 melanoma -67.9% | LOX IMVI melanoma -80.4% | SK-MEL-28 melanoma -79.9% | UO-31 renal -40.6% | TK-10 renal -9.41% | ACHN renal -67.7% | CAKI-1 renal -50.3% | CCRF-CEM leukemia -27.6% | MOLT-4 leukemia -19.5%

CSc1nc(C)c(C(=O)CCN2CCN(c3ccccn3)CC2)s1
inactive: HCT-15 colon 97.3% | HT29 colon 102% | SNB-75 CNS 103% | SNB-19 CNS 96.1% | PC-3 prostate 94.3% | SK-MEL-5 melanoma 101% | UACC-62 melanoma 98.7% | SK-MEL-28 melanoma 106% | SN12C renal 97.6% | UO-31 renal 82.9% | TK-10 renal 118% | ACHN renal 101% | CAKI-1 renal 100% | A498 renal 88.4%

O=C1/C(=C/c2ccccc2)CCC/C1=C\c1ccccc1
inactive: HCT-15 colon 81.5% | HT29 colon 30.5% | SNB-75 CNS 95.9% | SNB-19 CNS 94.6% | U251 CNS 66.2% | SK-MEL-5 melanoma 86.7% | UACC-62 melanoma 82.6% | SK-MEL-28 melanoma 98.5% | SK-MEL-2 melanoma 99.7% | EKVX NSCLC 96.1% | UO-31 renal 88.1% | TK-10 renal 104% | ACHN renal 95.6% | CAKI-1 renal 84.3% | A498 renal 84.6% | CCRF-CEM leukemia 76.3% | MOLT-4 leukemia 73%

N#CC1c2ccccc2C=CN1C(=O)CCCl (stereo not given)
active: ACHN renal -6.33% | CCRF-CEM leukemia 8.12%
inactive: HCT-15 colon 84.9% | HT29 colon 78.3% | SNB-75 CNS 75.9% | SNB-19 CNS 107% | PC-3 prostate 104% | SK-MEL-5 melanoma 101% | UACC-62 melanoma 106% | LOX IMVI melanoma 32.6% | SK-MEL-28 melanoma 105% | SK-MEL-2 melanoma 94.1% | SN12C renal 107% | UO-31 renal 60.6% | TK-10 renal 14.9% | A498 renal 132% | MOLT-4 leukemia 81.3%

C/C(=N/NC(N)=S)c1ccc(C)cc1
inactive: HCT-15 colon 79.9% | HT29 colon 55.8% | SNB-75 CNS 92.9% | SNB-19 CNS 104% | U251 CNS 84.9% | UACC-62 melanoma 103% | LOX IMVI melanoma 108% | SK-MEL-28 melanoma 111% | SK-MEL-2 melanoma 101% | EKVX NSCLC 53.9% | SN12C renal 87.4% | UO-31 renal 68.1% | TK-10 renal 102% | ACHN renal 96.6% | CAKI-1 renal 99.8% | A498 renal 94.7% | CCRF-CEM leukemia 43.3% | MOLT-4 leukemia 63.9%

CCN(CC)CCNC(Cc1ccccc1)c1ccc(OCc2ccccc2)cc1 (stereo not given)
inactive: HCT-15 colon 30.4% | HT29 colon 15.4% | SNB-75 CNS 71.4% | SNB-19 CNS 89.3% | PC-3 prostate 56.8% | SK-MEL-5 melanoma 72.8% | LOX IMVI melanoma 58.6% | SK-MEL-28 melanoma 62.5% | SK-MEL-2 melanoma 97% | SN12C renal 73.2% | UO-31 renal 41% | TK-10 renal 64% | ACHN renal 61.4% | CAKI-1 renal 85.2% | A498 renal 49.8% | MOLT-4 leukemia 57.4%
active: UACC-62 melanoma -50.8%

NCC(=O)NC(CC(=O)O)C(=O)O (stereo not given) (H-Gly-[ξD]-OH)
inactive: HCT-15 colon 105% | HT29 colon 98.2% | SNB-75 CNS 98.6% | U251 CNS 103% | PC-3 prostate 86.7% | SK-MEL-5 melanoma 101% | UACC-62 melanoma 91.4% | LOX IMVI melanoma 103% | SK-MEL-28 melanoma 104% | SK-MEL-2 melanoma 111% | EKVX NSCLC 94.7% | TK-10 renal 97.7% | ACHN renal 106% | CAKI-1 renal 89.8% | A498 renal 105% | CCRF-CEM leukemia 79.3% | MOLT-4 leukemia 109%

Cc1ccc2c(c1)sc(-c1ccc(N(C)C)cc1)[n+]2C
active: HT29 colon 4.16% | U251 CNS -2.09% | SK-MEL-5 melanoma -76.6% | LOX IMVI melanoma 1.78% | SK-MEL-2 melanoma 0.0539% | EKVX NSCLC 6.29% | SN12C renal 3.59% | A498 renal -6.25% | MOLT-4 leukemia -42.4%
inactive: HCT-15 colon 68.7% | SNB-75 CNS 14.2% | SNB-19 CNS 16.1% | SK-MEL-28 melanoma 30.8% | UO-31 renal 65.1% | TK-10 renal 14.8% | ACHN renal 63.6% | CAKI-1 renal 72.3% | CCRF-CEM leukemia 10.7%

CC(=O)N1CC(=O)NC1=S
inactive: HCT-15 colon 99.9% | HT29 colon 106% | SNB-75 CNS 89.2% | SNB-19 CNS 101% | U251 CNS 94.8% | SK-MEL-5 melanoma 103% | LOX IMVI melanoma 98.5% | SK-MEL-28 melanoma 108% | SK-MEL-2 melanoma 105% | EKVX NSCLC 94% | SN12C renal 100% | UO-31 renal 86.1% | TK-10 renal 102% | CAKI-1 renal 93% | CCRF-CEM leukemia 105% | MOLT-4 leukemia 104%

Cc1cc(C)c(C#N)c(Sc2nc(C)c([N+](=O)[O-])c(C)c2C#N)n1
active: LOX IMVI melanoma 1.66% | CAKI-1 renal 0.956%
inactive: HCT-15 colon 58.8% | HT29 colon 35.8% | SNB-75 CNS 66% | SNB-19 CNS 98.4% | PC-3 prostate 77.1% | SK-MEL-5 melanoma 86.5% | UACC-62 melanoma 66.8% | SK-MEL-28 melanoma 78.7% | SN12C renal 47.4% | UO-31 renal 39.3% | TK-10 renal 75.2% | ACHN renal 39.3% | A498 renal 110% | MOLT-4 leukemia 39.7%

Oc1ccc(Cl)cc1C(c1cc(Cl)ccc1O)C(Cl)(Cl)Cl
active: HCT-15 colon 3.95% | HT29 colon 4.03% | SNB-75 CNS 4.39% | LOX IMVI melanoma -62.8% | SN12C renal -4.47% | ACHN renal -7.96% | MOLT-4 leukemia 2.12%
inactive: SNB-19 CNS 24% | U251 CNS 11.8% | SK-MEL-5 melanoma 29.1% | SK-MEL-28 melanoma 38.8% | SK-MEL-2 melanoma 49.2% | UO-31 renal 40.8% | TK-10 renal 77.5% | CAKI-1 renal 36.8% | A498 renal 23.4% | CCRF-CEM leukemia 19.1%

CCCC[n+]1c(/C=C\c2c(OC)cc(OC)cc2OC)ccc2ccccc21
inactive: HCT-15 colon 35.1% | SNB-19 CNS 19%
active: HT29 colon -33.5% | SNB-75 CNS -13.2% | PC-3 prostate 2.91% | SK-MEL-5 melanoma -97.2% | UACC-62 melanoma -37.2% | LOX IMVI melanoma -75.5% | SK-MEL-28 melanoma -10.8% | SK-MEL-2 melanoma -44.7% | SN12C renal 3.62% | UO-31 renal 1.45% | TK-10 renal -12.7% | ACHN renal 9.92% | CAKI-1 renal -41.6% | A498 renal -23.4% | CCRF-CEM leukemia 1.26% | MOLT-4 leukemia -22.5%

COc1cc(/C=C/c2ccnc3ccccc23)cc(OC)c1OC
inactive: HCT-15 colon 32.5% | HT29 colon 11.8% | U251 CNS 33.2% | PC-3 prostate 56.1% | UACC-62 melanoma 38.2% | LOX IMVI melanoma 26.1% | SK-MEL-28 melanoma 34% | SN12C renal 31% | UO-31 renal 37% | TK-10 renal 70.1% | ACHN renal 54.7% | CAKI-1 renal 24.3% | A498 renal 18% | CCRF-CEM leukemia 43.5% | MOLT-4 leukemia 14.9%
active: SNB-75 CNS -3.85% | SK-MEL-5 melanoma 3.09%

CCc1cccc(CC)c1N1C(=O)C=CC1=O
inactive: HCT-15 colon 104% | HT29 colon 113% | SNB-75 CNS 93.8% | SNB-19 CNS 105% | U251 CNS 100% | SK-MEL-5 melanoma 98.1% | UACC-62 melanoma 112% | LOX IMVI melanoma 106% | SK-MEL-28 melanoma 119% | SN12C renal 129% | UO-31 renal 90.3% | TK-10 renal 104% | ACHN renal 102% | A498 renal 100% | CCRF-CEM leukemia 17%
active: MOLT-4 leukemia -10%
